The list shows a part of the results. Records with an inconclusive call do not appear. Active and inactive are the calls of the source. Calls follow the shape of the dose curve; as a rule, active = well fitted inhibition curve with a large enough effect; inconclusive = small, poorly fitted or top-dose-only effect; inactive = no such curve, though single readings can be large or run the other way.
target: 4'-phosphopantetheinyl transferase Sfp (Bacillus subtilis (strain 168)) (UniProt P39135); assay: Gel-Based Assay for Inhibitos of Bacillus subtilis Sfp phosphopantetheinyl transferase (PPTase): Chemistry Optimization Followup; settings: purified Sfp PPTase, gel-based product detection; series mostly up to 250 µM; activity change, negative = inhibition: at the top concentration
Excerpt: The covalent attachment of a phosphopantetheinyl (4'-PP) arm to a variety of synthases and other proteins is a key posttranslational protein modification. The 4'-PP is installed on the proteins post-translationally from coenzyme A (CoA) on a conserved serine residue by action of phosphopantetheinyl transferase (PPTase) enzymes. Phosphopantetheinylation is essential for synthase activity, and removal of the PPTase gene precludes natural product synthesis in microorganisms, or in the case of fatty acid biosynthesis, renders the organism unviable. PPTase enzymes belong to a distinct structural superfamily. Within bacteria, these enzymes are grouped into two classes based upon primary structure, the AcpS-Type and Sfp-Type PPTases.
Sfp-type PPTases, corresponding to an activator of surfactin production in Bacillus subtilis, are responsible for modifying type I polyketide and nonribosomal peptide synthases of prokaryotes. Sfp-type PPTases are responsible for the activation of a variety of pathogen-associated virulence factors. Among these compounds are toxins such as mycolactone from Mycobacterium ulcerans, siderophores such as vibriobactin from Vibrio cholerae or mycobactin from Mycobacterium tuberculosis, as well as the mycolic acids which form the waxy cell wall of Mycobacteria. The biosyntheses of these natural products are considered attractive targets for drug design.
In this assay, compounds were evaluated by monitoring of fluorescence transfer to whole carrier protein substrates via polyacrylamide gel electrophoresis. See Yasgar, et al. (PMID: 20094656) for further details on assay. This assay was used to evaluate follow-up compounds from the primary screen (AID: 1490).
NIH Chemical Genomics Center [NCGC]
NIH Molecular Libraries Probe Centers Network [MLPCN]
Assay Submitter (PI): Michael Burkart, University of California, San Diego
A DMSO solution of confirmed hits (0.5 microL) was added to a 1.33X enzyme solution (15 microL, containing 26.6 nM Sfp, 66 mM HEPES, 13.3 mM MgCl2, 0.0133% NP-40, 0.133% BSA, pH 7.6). After a 10 minute incubation, the enzymatic reaction was initiated by the addition of 4 X substrate solution (4 microL, containing 50 microM Rhodamine CoA and 50 microM apo-Actinorhodin-ACP). The reactions were terminated after a 30 minute incubation at room temperature by the addition of 2X quench solution (20 microL, containing 4 M Urea, 25 mM EDTA, 0.004% phenol red, pH 8.0). Samples were separated under native conditions on a 20% polyacrylamide gel using standard Laemmli conditions. Following the run, gels were imaged with a Chemi-Doc Plus imager (Bio-Rad, Hercules, CA) and band intensity quantified using the ImageJ software package. Pixel density values were normalized to control wells (SCH202676) and fit with the 4-parameter Hill equation using in-house tools.

Sequence of 4'-phosphopantetheinyl transferase Sfp (Bacillus subtilis (strain 168)) (P39135 whole entry, looked up): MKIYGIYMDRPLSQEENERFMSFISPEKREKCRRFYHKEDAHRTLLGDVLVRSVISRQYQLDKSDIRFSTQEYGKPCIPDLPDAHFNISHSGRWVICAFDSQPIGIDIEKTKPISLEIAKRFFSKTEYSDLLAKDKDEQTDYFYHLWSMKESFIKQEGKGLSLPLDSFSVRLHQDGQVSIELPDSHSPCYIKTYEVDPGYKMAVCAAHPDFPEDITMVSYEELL

Potency, active:
Cc1cc(C)nc(NC(=S)N2CCN(c3ccc(Cl)cc3C(F)(F)F)CC2)c1 6.75 µM
COc1ccnc(NC(=S)N2CCN(c3ncc(C(F)(F)F)cc3Cl)CC2)c1 3.02 µM
Cc1cc(C)nc(NC(=S)N2CCN(c3ccc4nonc4c3)CC2)c1 10 µM
Cc1ccc(N2CCN(C(=S)Nc3cc(C)ccn3)CC2)cc1 3.16 µM
Cc1cc(C)nc(NC(=S)N2CCN(c3cccc(C(F)(F)F)c3)CC2)c1 1.58 µM
Cc1cc(C)nc(NC(=S)N2CCN(c3cccc(C#N)c3)CC2)c1 10 µM

Activity change, negative = inhibition, inactive:
FC(F)(F)c1cccc(N2CCN(C(=S)Nc3ccncc3)CC2)c1 5.42%
COc1cccc(NC(=S)N2CCN(c3ccc(Cl)cc3Cl)CC2)n1 44.2%
COc1cccc(NC(=S)N2CCN(c3ccccc3C(F)(F)F)CC2)n1 61.4%
